# Bioassay records: PubChem BioAssay, several laboratories
# MITF act – increases MITF-driven TRPM1 promoter luciferase signal. SK-MEL-5 TRPM1-promoter luciferase, 24 h; % of positive control, neutral wells = 0. activation, % at 12.5 µM. 300,000 compounds, 0.75% hits. AID 588334;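 active = mean activation of at least 80% with every replicate also reaching 80%; inconclusive = mean reaches 80% but some replicate falls short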;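 also: 0% = neutral control wells and 100% = parthenolide positive control wells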
# SMARCA2 act – activators of SMARCA2 function; activation, % at 9.1 µM; 370,000 compounds, 1% hits; MG213 cells, MMTV-luciferase reporter, dexamethasone, overnight; in the data active = activation above about 7.8%;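 also: 0% = vehicle wells and 100% = reference activator wells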
# esBAF inh – SWI/SNF esBAF complex inhibition | mouse ES cells, Bmi1-luciferase knock-in reporter, 24 h; 100% = twice the neutral-well signal | reporter increase, % at 12.5 µM | 350,000 compounds, 2% hits; in the data active = activation above about 40%; inconclusive = no clear call, values can overlap the other calls;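 also: 0% = median of the plate's neutral control wells and 100% = double that signal; a rise in the Bmi1 reporter signal indicates esBAF inhibition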
# HSF1 inh – HSF1 inhibition. activity change, negative = inhibition, % at 7.5 µM (by protocol). 300,000 compounds, 0.77% hits. AID 2098. NIH3T3-HGL HSE-luciferase, MG132-induced, luminescence 8 h; stronger effect = lower value;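 active = more than half of replicate wells show activity change below -50%, luminescence cut by over half; inconclusive = some wells, but at most half, below -50%; inactive = no replicate well below -50%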;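 also: luciferase reports HSF-1 transcriptional activity via heat shock element; 0% = median of DMSO wells and -100% = zero luminescence signal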
# HSF-1 act – increases HSF-1 driven luciferase reporter signal; NIH3T3-HGL HSF-1 luciferase reporter, MG132, 8 h; 100% = twice DMSO control signal; activation, % at 9 µM; 300,000 compounds, 1.7% hits;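 active = mean replicate activation of at least 50% with a set share of replicates each reaching 50%; inconclusive = only one of those two conditions met; inactive = mean below 50% and too few replicates reaching it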;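 also: 0% = median of the neutral control wells and 100% = twice that signal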
# Wnt bcat act – Wnt/beta-catenin pathway activation. Wnt/beta-catenin reporter cell assay, activator, plate reader. activation, % at 9.35 µM. AID 743398. 300,000 compounds, 1.2% hits; in the data active = activation above about 30%, passing the limit was not always enough; inconclusive = no clear call, values can overlap the other calls;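 also: 0% = neutral control wells and 100% = positive control wells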
# esBAF Ring1 qPCR – esBAF inhibition confirmed by Ring1 de-repression; fold change at 33 µM; AID 743176; shares compounds with esBAF inh; mouse ESC E14, Ring1 mRNA RT-qPCR fold change; 550 tested, under 10 active;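 active = Ring1 gene expression raised more than 2-fold over untreated cells in both replicates at either tested dose; inconclusive = only one replicate above 2-fold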;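 also: Ring1 transcript normalised to actin housekeeping signal by TaqMan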
# esBAF Fgf4 qPCR – confirmation of esBAF inhibitors: Fgf4 repression in mouse ESCs | AID 743177 | shares compounds with esBAF inh | Fgf4 expression fold change at 33 µM | mouse ESC E14, Fgf4 mRNA qPCR fold change; stronger effect = lower value | 550 compounds, 4% hits;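 active = Fgf4 expression under 0.8 fold of control in both repeat measurements at one or both tested doses; inconclusive = under 0.8 fold in just a single repeat measurement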;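 also: Fgf4 transcript normalised to actin in duplex TaqMan qPCR; cells exposed to compound for 24 h before lysis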
# Bmi1 derepress – confirmation of esBAF inhibitors: Bmi1 de-repression in mouse ESCs. shares compounds with esBAF inh. mouse ESE14 ES cells, Bmi1 mRNA qPCR fold; stronger effect = higher value. fold change at 33 µM. 550 tested, under 10 active;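 active = Bmi1 expression fold change above 6 at either tested concentration, seen in replicate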;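 also: higher fold means more Bmi1 de-repression and stronger esBAF inhibition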
# A549 cytotox – A549 cell cytotoxicity | AID 743188 | shares compounds with esBAF inh | cell viability change % (negative = cytotoxic), % at 25 µM, hits read low | 550 tested, under 10 active | plate reader; call rule not given here
# HepG2 tox SP – cytotoxicity in HepG2 cells; plate reader; stronger effect = lower value; 550 compounds, 4% hits; AID 743189; activity change, negative = inhibition, % at 25 µM; shares compounds with esBAF inh; in the data active = activity change below about -50%
# HEK293 cytotox SP – HEK293 cell cytotoxicity at single point; shares compounds with esBAF inh; plate reader; activity change, negative = inhibition, % at 25 µM, hits read low; 550 compounds, 3% hits; AID 743190; in the data active = activity change below about -38%, passing the limit was not always enough
# * = called active by the depositor; ? = inconclusive; . = not tested or not shown. Sampled rows, rich in hits. Any-hit rate of the full collection: about 4.3%.
SMILES,MITF act,SMARCA2 act,esBAF inh,HSF1 inh,HSF-1 act,Wnt bcat act,esBAF Ring1 qPCR,esBAF Fgf4 qPCR,Bmi1 derepress,A549 cytotox,HepG2 tox SP,HEK293 cytotox SP
O=C(C[C@H]1CC[C@@H](NC(=O)C2CC2)[C@@H](CO)O1)NCCCN1CCOCC1,.,.,-2,.,.,.,.,.,.,.,.,.
COc1cc(Cl)ccc1OCc1cc(C(=O)N(C)Cc2cccc3cnccc23)no1,45,-1,71*,22,2,11,1.2,1.1,1.5,-7,-13,-31
O=C(/C=C/c1ccc(Br)cc1)NC1CCCCCC1,74,1,30,9,17,13,.,.,.,.,.,.
CCOC(=O)COc1ccc(Oc2nc(C)cc(OC)n2)nn1,-12,7.8*,-2,-7,-3,-3,.,.,.,.,.,.
COc1ccc(C(=O)N=c2sccn2C)cc1,59,3,.,12,7,2,.,.,.,.,.,.
O=C(C[C@@H]1CC[C@H]2[C@@H](COC[C@H](O)CN2C(=O)Nc2cccc(F)c2)O1)NCc1ccccc1Cl,.,.,7,.,.,.,.,.,.,.,.,.
CC(C)(C)C(=O)N1CCN(c2nc3ccccc3s2)CC1,122*,1,64*,25,24,20,1.2,0.87,1.1,3,11,-3
O=C(C[C@@H]1CC[C@H]2[C@@H](COC[C@@H](O)CN2Cc2ccncc2)O1)NCc1ccccc1Cl,.,.,-2,.,.,.,.,.,.,.,.,.
COc1cc(SC)ccc1C(=O)NCC1CCCCC1,97*,4,65*,30,32,0,1,0.83,1.4,-5,-17,-20
C[C@H](CO)N1C[C@H](C)[C@H](CN(C)C(=O)Nc2ccccc2)Oc2ccc(NS(C)(=O)=O)cc2C1=O,.,.,3,.,.,.,.,.,.,.,.,.
C[C@@H]1CN([C@H](C)CO)C(=O)c2cccc(NC(=O)c3ccncc3)c2O[C@H]1CN(C)S(C)(=O)=O,.,.,2,.,.,.,.,.,.,.,.,.
CC#CCOCC1CNC(=O)O1 (stereo unspecified),.,-2,-11,.,.,429*,.,.,.,.,.,.
COc1ccc(OCc2cc(C(=O)N(Cc3nccn3C)C(C)C)no2)c2ccccc12,43,0,70*,32,48,20,0.82,0.89,1.5,1,-31,-7
c1ccc(-c2cc3ccccc3[nH]2)cc1,96*,-1,54*,16,-1,28,0.96,1.1,1.2,-3,-24,-17
C[C@H](CO)N1C[C@H](C)[C@H](CN(C)C(=O)c2ccccc2F)Oc2ncc(-c3ccc(F)cc3)cc2C1=O,.,.,-2,.,.,.,.,.,.,.,.,.
CCCCNC(=O)C1(C)CCCCN1C(=O)c1ccno1 (stereo unspecified),.,2,0,.,.,0,.,.,.,.,.,.
Cc1csc(NC(=O)Nc2ccc(Cl)cc2)n1,63,2,60*,12,37,19,1,1,1.6,-13,-16,-12
COc1ccc(S(=O)(=O)N(C)C[C@H]2Oc3ccc(NS(=O)(=O)c4ccccc4)cc3C(=O)N([C@@H](C)CO)C[C@H]2C)cc1,.,.,5,.,.,.,.,.,.,.,.,.
Cc1csc(NC(=O)CSc2nc3sc(C)c(C)c3c(=O)[nH]2)n1,.,0,13,-2,7,7,.,.,.,.,.,.
Cc1cc(C(=O)Nc2sc(C)c(-c3ccc(F)cc3)c2C(N)=O)no1,79,5,78*,7,12,.,1,0.97,1.4,7,-17,-3
Cn1c(/N=C(\N)c2ccccc2)nc2ccccc21,.,6,83*,.,.,4,1.2,0.87,1.7,-8,-5,-12
Cc1nc(-c2ccc(Cl)cc2)sc1C1(C)CC(c2cccnc2)=NO1 (stereo unspecified),64,3,77*,30,30,22,1.3,0.92,1.3,1,-46,-12
Cc1noc(C)c1S(=O)(=O)Nc1ccc2c(c1)C(=O)N([C@@H](C)CO)C[C@H](C)[C@@H](CN(C)Cc1ccncc1)O2,.,.,-2,.,.,.,.,.,.,.,.,.
CC(=O)c1nn(-c2cccc(Br)c2)cc1C(=O)c1ccccc1,.,-2,3,-6,12,.,.,.,.,.,.,.
Cc1ccc(NC(=O)Cc2noc3ccccc23)cc1,.,4,81*,9,24,.,1.1,1,0.99,2,-34,-12
SMILES,MITF act,SMARCA2 act,esBAF inh,HSF1 inh,HSF-1 act,Wnt bcat act,esBAF Ring1 qPCR,esBAF Fgf4 qPCR,Bmi1 derepress,A549 cytotox,HepG2 tox SP,HEK293 cytotox SP
Nc1ccc(C#Cc2ccc3c(=O)c4ccccc4oc3c2)cc1,111*,3,79*,-5,-7,25,0.85,0.56*,3.5,-14,-1,-11
COc1ccc(S(=O)(=O)Nc2ccc3c(c2)CC(=O)N([C@@H](C)CO)C[C@H](C)[C@@H](CN(C)C(=O)Nc2ccc4c(c2)OCO4)O3)cc1,.,.,-4,.,.,.,.,.,.,.,.,.
Cc1ccc(C(=O)CN2C(=O)NC3(CCCCCC3)C2=O)c(C)c1,115*,4,80*,17,44,24,1.1,0.9,1.4,-7,12,-17
COC(=O)C(Cc1ccc(OC(=O)c2ccc(Cl)cc2)cc1)N1Cc2ccccc2C1=O (stereo unspecified),28,4,72*,10,2,-1,1.2,0.84,1.2,3,-30,-5
Cc1ccc(CN(C)C[C@H]2OCc3cn(nn3)CCCC(=O)N([C@H](C)CO)C[C@@H]2C)cc1,.,.,2,.,.,.,.,.,.,.,.,.
Oc1[nH]c2ccccc2c1/C=N/c1nccs1,56,4,71*,-6,4,-2,1.4,1,1.7,0,-40,-11
COc1cc(/C=C/c2nc3ccccc3c(=O)[nH]2)ccc1OC(F)F,?,3,56*,15,11,35*,1.2,1,1.5,-8,-24,-1
COc1ccc(/C=C/C(=O)Oc2cccc(/C=N/NC(=O)Cc3ccc(Br)cc3)c2)cc1,38,5,63*,8,26,-23,1.2,?,1.6,-3,2,5
Cc1ccc(C(=O)Cc2ccccc2)c(O)c1,39,-2,62*,.,.,6,1,1,1.6,-10,-31,-13
O=C(COc1ccccc1Br)c1ccc(O)cc1O,7,6,10,7,16,3,.,.,.,.,.,.
CNC(=O)c1ccc(-c2ccccc2)s1,32,6,58*,.,.,3,1,?,1.1,-4,36,5
